From PubChem BioAssay
Activity calls are given as the source filed them.

Columns and labels:
[1] = test system: PRMT1 (protein arginine N-methyltransferase 1); assay: PRMT1 binders on small-molecule microarrays, primary screen, biochemical, small-molecule microarray, 635 nm fluorescence (AID 1088); settings: small-molecule microarray binding, higher = more signal;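 also: binding of Prmt1 protein to compounds spotted on small-molecule microarray slides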
[2] = yeast growth modulation, basal conditions, primary screen, YJM789 clinical isolate, OD600, 24 h (AID 1089);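 also: growth of clinical yeast isolate S. cerevisiae YJM 789 seeded 1000 cells per well; test concentration not given here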; settings: S. cerevisiae YJM789 growth, higher = more signal, called active from +8 up or from −8 down
[3] = fission yeast growth modulation, primary screen, strain 972, OD600, 24 h, no modulator (AID 1090);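 also: basal condition with compound alone and no growth modifier present; test concentration not given here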; settings: S. pombe 972 growth, higher = more signal, called active from +8 up or from −8 down
[4] = S. cerevisiae growth modulation with rapamycin, primary screen, strain BY4716, OD600, 96 h (AID 1091); settings: higher = more signal, called active from +8 up or from −8 down; also: test concentration not given here
[5] = biological target: Torsin-1A-interacting protein 2 (Homo sapiens) (UniProt Q8NFQ8); assay: LULL1 binders on small-molecule microarray, primary screen, cell lysate, human LULL1 lysate, 635/667 nm fluorescence (AID 1092); settings: hLULL1 lysate binding, 635 nm fluorescence, higher = more signal;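 also: probe is lysate of COS7 cells overexpressing human LULL1; score merges per-feature 667 nm fluorescence with signal-to-noise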
[6] = E. coli growth modulation, two-sided OD650, primary screen, E. coli filamentation project, strain DRC41, 24 h (AID 1093); settings: OD650, 24 h, higher = more signal, called active from +8 up or from −8 down;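 also: MC1000 strain lacking acrAB efflux and sulA so SOS filamentation is blocked; test concentration not given here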
[7] = small-molecule microarray binders of probe aLefty2, primary screen, biochemical, biotinylated probe, 635/667 nm fluorescence (AID 1094); settings: higher = more signal;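 also: score merges spot fluorescence near 667 nm with spot signal-to-noise ratio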
[8] = test system: Noggin (protein binding on small-molecule microarray); assay: Noggin binders on small-molecule microarray, primary screen, biochemical, 635/667 nm fluorescence (AID 1095); settings: 635 nm fluorescence, higher = more signal;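 also: score merges 667 nm feature fluorescence with signal to noise over triplicate slides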
[9] = biological target: Neurogenic locus notch homolog protein 3 (Homo sapiens) (UniProt Q9UM47); assay: NOTCH3 binders on small-molecule microarray, primary screen, biochemical, 635/667 nm fluorescence (AID 1096); settings: NOTCH3 binding, 635 nm fluorescence, higher = more signal
[10] = small-molecule microarray binders of probe aEGFR, primary screen, biochemical, biotinylated probe, 635/667 nm fluorescence (AID 1097); settings: higher = more signal;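 also: probe is a biotinylated anti-EGFR antibody binding compounds printed on slides; score combines fluorescence near 667 nm and signal to noise of each spot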
[11] = test system: Plasmodium falciparum Sir2 (PF13_0152, Sir2A); assay: pfSir2 binders on small-molecule microarrays, primary screen, biochemical, small-molecule microarray, 635 nm fluorescence (AID 1098); settings: small-molecule microarray binding, fluorescence 635 nm; higher = more signal;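 also: score merges spot fluorescence intensity with its signal-to-noise ratio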
[12] = small-molecule microarray binders of probe aDKK1, primary screen, biochemical, biotinylated probe, 635/667 nm fluorescence (AID 1099); settings: higher = more signal;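 also: score merges 667nm spot fluorescence with signal to noise across triplicate slides; reference of the scale not given here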
[13] = small-molecule microarray binders of probe aCHRDL2, primary screen, biochemical, biotinylated probe, 635/667 nm fluorescence (AID 1100); settings: higher = more signal
[14] = splicing luciferase reporter signal modulators, primary screen, spliceosome inhibition project, cell-based, HEK293, splice +/- reporter (AID 1101); settings: luminescence, 24 h, higher = more signal, called active from +8 up or from −8 down;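 also: HEK293 cells carrying a splicing-competent luciferase reporter gene; test concentration not given here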
[15] = biological target: Fibroblast growth factor 10 (Homo sapiens) (UniProt O15520); assay: FGF10 binders on small-molecule microarrays, primary screen, biochemical, small-molecule microarray, 635 nm fluorescence (AID 1102); settings: FGF10 binding, fluorescence 635 nm, higher = more signal
[16] = test system: glycogen synthase kinase-3 (GSK3A per assay name; protocol says GSK3B); assay: GSK3 binders on small-molecule microarrays, primary screen, biochemical, small-molecule microarray, 635 nm fluorescence, GSK3A (AID 1103); settings: small-molecule microarray binding, fluorescence 635 nm; higher = more signal; also: the record names both GSK3A and GSK3B
[17] = biological target: Epidermal growth factor receptor (Homo sapiens) (UniProt P00533); assay: EGFR binders on small-molecule microarrays, primary screen, biochemical, small-molecule microarray, 635 nm fluorescence (AID 1104); settings: EGFR binding, higher = more signal;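 also: score merges 667 nm emission intensity with spot signal to noise over triplicate slides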
[18] = biological target: Follistatin-related protein 3 (Homo sapiens) (UniProt O95633); assay: FSTL3 binders on small-molecule microarrays, primary screen, biochemical, small-molecule microarray, 635 nm fluorescence (AID 1105); settings: FSTL3 binding, higher = more signal;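 also: score merges emission near 667 nm and signal to noise per printed spot across three slides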
[19] = biological target: Dickkopf-related protein 1 (Homo sapiens) (UniProt O94907); assay: DKK1 binders on small-molecule microarrays, primary screen, biochemical, small-molecule microarray, 635 nm fluorescence scan (AID 1106); settings: DKK1 binding, higher = more signal;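 also: score merges emission near 667 nm with signal to noise over three replicate slides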
[20] = test system: Inhibin beta A chain (activin A); assay: INHBA (activin A) binders on microarrays, primary screen, biochemical, small-molecule microarray, 635 nm fluorescence scan (AID 1107); settings: small-molecule microarray binding, higher = more signal;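 also: mouse activin A protein probed at 4.33 µg/mL on printed slides; score merges bound-protein fluorescence near 667 nm with spot signal-to-noise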

Chain of Follistatin-related protein 3 (Homo sapiens) (O95633 whole entry, looked up): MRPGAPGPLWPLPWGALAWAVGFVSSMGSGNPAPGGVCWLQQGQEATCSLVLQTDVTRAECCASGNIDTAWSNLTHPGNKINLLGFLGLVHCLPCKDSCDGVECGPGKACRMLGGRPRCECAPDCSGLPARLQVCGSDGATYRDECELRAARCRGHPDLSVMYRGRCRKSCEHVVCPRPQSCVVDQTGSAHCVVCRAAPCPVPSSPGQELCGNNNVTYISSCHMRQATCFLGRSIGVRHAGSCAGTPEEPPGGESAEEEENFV
Chain of Dickkopf-related protein 1 (Homo sapiens) (O94907 whole entry, looked up): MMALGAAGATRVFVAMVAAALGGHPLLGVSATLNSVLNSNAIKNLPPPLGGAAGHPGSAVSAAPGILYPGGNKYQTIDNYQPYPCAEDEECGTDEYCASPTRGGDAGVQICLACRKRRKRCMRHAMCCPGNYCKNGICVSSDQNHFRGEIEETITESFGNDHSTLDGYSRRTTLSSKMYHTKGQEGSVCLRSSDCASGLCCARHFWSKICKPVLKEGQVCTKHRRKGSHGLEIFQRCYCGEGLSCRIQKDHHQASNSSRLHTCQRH
Chain of Epidermal growth factor receptor (Homo sapiens) (P00533 whole entry, looked up): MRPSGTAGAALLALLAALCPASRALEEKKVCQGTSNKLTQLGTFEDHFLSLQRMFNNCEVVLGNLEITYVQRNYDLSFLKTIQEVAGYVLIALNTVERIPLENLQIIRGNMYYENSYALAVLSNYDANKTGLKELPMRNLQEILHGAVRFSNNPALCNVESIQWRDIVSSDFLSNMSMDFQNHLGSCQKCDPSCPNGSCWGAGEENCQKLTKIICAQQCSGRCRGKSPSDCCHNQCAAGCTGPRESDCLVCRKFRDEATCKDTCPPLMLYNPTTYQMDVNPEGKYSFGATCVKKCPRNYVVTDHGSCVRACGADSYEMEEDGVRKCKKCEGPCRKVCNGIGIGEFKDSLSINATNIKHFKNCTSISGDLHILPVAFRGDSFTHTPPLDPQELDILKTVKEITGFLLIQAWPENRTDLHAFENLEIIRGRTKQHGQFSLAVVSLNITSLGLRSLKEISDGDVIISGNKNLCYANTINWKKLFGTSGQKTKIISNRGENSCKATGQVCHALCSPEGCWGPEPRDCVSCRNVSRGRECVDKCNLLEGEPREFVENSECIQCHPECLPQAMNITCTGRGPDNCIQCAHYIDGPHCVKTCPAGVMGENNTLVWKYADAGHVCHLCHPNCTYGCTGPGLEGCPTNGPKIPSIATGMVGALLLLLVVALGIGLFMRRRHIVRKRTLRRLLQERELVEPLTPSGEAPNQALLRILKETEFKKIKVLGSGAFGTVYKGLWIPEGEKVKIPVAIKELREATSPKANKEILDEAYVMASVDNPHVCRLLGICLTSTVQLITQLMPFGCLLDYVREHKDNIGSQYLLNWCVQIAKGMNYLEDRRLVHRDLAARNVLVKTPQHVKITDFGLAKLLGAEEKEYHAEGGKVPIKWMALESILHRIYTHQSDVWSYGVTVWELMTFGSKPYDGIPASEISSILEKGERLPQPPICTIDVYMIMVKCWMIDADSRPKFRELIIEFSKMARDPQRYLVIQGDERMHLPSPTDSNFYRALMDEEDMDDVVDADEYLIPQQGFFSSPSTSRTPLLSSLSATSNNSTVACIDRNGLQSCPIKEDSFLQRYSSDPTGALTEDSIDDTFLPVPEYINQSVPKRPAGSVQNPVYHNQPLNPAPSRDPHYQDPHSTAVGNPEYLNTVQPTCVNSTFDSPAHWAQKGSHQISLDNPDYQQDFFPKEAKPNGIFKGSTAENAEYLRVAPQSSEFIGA
Chain of Torsin-1A-interacting protein 2 (Homo sapiens) (Q8NFQ8 whole entry, looked up): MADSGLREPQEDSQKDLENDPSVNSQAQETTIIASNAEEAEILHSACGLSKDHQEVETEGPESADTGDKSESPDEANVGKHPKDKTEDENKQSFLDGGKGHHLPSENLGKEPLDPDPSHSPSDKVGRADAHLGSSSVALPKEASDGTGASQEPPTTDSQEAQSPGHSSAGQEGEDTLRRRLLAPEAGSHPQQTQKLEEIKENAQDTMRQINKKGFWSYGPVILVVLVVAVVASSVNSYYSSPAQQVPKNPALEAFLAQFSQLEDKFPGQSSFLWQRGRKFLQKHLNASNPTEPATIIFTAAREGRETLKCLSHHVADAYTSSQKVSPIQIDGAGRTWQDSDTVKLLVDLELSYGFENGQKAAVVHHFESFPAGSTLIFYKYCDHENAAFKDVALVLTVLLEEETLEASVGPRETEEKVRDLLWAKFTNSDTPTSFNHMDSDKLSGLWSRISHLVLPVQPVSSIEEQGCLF
Chain of Neurogenic locus notch homolog protein 3 (Homo sapiens) (Q9UM47 whole entry, looked up): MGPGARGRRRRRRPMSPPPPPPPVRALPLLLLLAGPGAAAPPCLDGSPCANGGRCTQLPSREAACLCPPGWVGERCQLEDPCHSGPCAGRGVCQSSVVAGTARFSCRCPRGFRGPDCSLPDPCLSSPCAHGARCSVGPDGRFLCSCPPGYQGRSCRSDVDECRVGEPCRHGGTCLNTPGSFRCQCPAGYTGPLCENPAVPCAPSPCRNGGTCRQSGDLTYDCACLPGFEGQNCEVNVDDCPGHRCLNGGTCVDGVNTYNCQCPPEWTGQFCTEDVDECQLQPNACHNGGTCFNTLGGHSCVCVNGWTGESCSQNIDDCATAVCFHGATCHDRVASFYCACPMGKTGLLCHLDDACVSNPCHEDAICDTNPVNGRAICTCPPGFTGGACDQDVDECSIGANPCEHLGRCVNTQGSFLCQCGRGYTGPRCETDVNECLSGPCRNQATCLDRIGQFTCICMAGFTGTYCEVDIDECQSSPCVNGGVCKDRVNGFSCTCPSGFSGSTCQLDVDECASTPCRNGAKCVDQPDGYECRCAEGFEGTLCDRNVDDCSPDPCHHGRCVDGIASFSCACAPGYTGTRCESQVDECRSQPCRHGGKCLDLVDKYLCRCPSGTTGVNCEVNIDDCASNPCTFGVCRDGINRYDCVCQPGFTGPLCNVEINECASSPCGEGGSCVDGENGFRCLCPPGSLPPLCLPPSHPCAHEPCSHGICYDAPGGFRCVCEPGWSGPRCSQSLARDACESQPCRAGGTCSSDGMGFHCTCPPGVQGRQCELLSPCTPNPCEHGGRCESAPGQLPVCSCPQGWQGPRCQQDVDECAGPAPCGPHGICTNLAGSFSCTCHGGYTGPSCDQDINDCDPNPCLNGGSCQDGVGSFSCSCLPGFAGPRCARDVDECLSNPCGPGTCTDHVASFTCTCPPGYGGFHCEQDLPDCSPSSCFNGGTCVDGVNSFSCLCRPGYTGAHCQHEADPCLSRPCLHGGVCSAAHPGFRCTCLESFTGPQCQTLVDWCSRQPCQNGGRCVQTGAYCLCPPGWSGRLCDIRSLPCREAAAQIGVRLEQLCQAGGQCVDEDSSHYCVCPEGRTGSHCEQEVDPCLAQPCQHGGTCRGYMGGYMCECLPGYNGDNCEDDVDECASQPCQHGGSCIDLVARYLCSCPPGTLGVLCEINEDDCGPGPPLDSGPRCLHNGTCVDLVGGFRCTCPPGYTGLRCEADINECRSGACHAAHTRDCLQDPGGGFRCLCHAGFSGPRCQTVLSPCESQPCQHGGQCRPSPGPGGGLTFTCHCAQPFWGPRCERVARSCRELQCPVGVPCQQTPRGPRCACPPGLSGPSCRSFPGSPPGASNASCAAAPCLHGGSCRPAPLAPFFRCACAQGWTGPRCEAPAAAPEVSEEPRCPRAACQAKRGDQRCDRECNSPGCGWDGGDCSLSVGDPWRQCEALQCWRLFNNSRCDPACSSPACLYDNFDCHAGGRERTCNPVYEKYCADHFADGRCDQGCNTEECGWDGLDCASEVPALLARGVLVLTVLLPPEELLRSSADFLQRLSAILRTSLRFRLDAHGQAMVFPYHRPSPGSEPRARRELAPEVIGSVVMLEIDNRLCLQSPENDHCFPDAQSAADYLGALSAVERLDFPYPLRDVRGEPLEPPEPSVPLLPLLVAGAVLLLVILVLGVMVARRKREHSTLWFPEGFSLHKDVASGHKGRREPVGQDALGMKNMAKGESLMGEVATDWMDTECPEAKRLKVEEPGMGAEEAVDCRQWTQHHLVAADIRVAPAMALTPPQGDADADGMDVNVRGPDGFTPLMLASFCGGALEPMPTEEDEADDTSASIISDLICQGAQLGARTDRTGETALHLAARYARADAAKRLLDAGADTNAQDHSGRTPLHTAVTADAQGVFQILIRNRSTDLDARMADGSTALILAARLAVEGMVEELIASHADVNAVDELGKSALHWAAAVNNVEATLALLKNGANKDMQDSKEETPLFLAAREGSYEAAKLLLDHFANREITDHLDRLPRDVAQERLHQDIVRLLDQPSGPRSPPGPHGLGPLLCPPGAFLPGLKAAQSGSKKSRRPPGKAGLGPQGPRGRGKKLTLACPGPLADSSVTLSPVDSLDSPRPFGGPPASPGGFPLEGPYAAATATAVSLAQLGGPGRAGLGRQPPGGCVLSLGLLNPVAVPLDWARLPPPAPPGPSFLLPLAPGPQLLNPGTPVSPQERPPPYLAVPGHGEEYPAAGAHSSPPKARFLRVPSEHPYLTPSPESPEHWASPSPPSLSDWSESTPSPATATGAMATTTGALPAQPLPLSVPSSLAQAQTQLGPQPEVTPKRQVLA
Chain of Fibroblast growth factor 10 (Homo sapiens) (O15520 whole entry, looked up): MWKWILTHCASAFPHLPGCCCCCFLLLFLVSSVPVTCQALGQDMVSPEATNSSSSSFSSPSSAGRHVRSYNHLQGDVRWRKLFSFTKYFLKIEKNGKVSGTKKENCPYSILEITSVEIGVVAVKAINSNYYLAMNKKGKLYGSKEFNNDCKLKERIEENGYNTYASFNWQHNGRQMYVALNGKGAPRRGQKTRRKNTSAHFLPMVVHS

| SMILES | composite z-score [1] | z-score [2] | z-score [3] | z-score [4] | composite z-score [5] | z-score [6] | composite z-score [7] | composite z-score [8] | composite z-score [9] | composite z-score [10] | composite z-score [11] | composite z-score [12] | composite z-score [13] | z-score [14] | composite z-score [15] | composite z-score [16] | composite z-score [17] | composite z-score [18] | composite z-score [19] | composite z-score [20] |
| --- | --- | --- | --- | --- | --- | --- | --- | --- | --- | --- | --- | --- | --- | --- | --- | --- | --- | --- | --- | --- |
| COCCn1c(C(=O)N(C)C)cc2c1C[C@H]1CN(C(=O)c3ccccc3)[C@@](Cc3ccc(OC)cc3)(C(=O)OC)[C@@H]21 | -0.325 | 1.15 (inactive) | 1.82 (inactive) | 2.03 (inactive) | 3.31 | -0.332 (inactive) | 0.43 | -0.465 | 1.1 | 0.0634 | 0.816 | 0.785 | 1.34 | -0.346 (inactive) | 0.26 | 0.22 | 0.0351 | 0.324 | -0.745 | 1.21 |
| CCCN1C(=O)[C@@]2(c3ccc([N+](=O)[O-])cc3)CC(=O)N(CC34CC5CC(CC(C5)C3)C4)[C@@H]2c2ccc(CO)cc21 | -0.247 | -0.962 (inactive) | -0.365 (inactive) | -1.93 (inactive) | 0.162 | -0.19 (inactive) | -0.0099 | 0.047 | -0.184 | 0.142 | -0.596 | 0.0721 | 0.342 | 0.331 (inactive) | -0.334 | -0.619 | -0.381 | -0.701 | -0.626 | 0.378 |
| CC1CC/C=C\[C@H]2OC34C=CCN(c5ccc(Cl)cc5)C(=O)[C@H]3N(CCCCCCO)C(=O)[C@]4(C)C2C(=O)O1 (stereo not given in full) | -0.106 | -0.0412 (inactive) | -0.884 (inactive) | 0.187 (inactive) | 0.995 | 0.206 (inactive) | -0.233 | -0.914 | -0.277 | -0.314 | 0.597 | -0.13 | 0.747 | 0.104 (inactive) | -0.533 | -0.594 | -0.726 | -0.931 | -1.43 | 0.0845 |
| CC(C)N1C(=O)c2ccccc2[C@@H](C(=O)NCC(F)(F)F)[C@@H]1c1ccc(CO)cc1 | -0.57 | 0.125 (inactive) | -0.637 (inactive) | 0.0898 (inactive) | 0.952 | -0.199 (inactive) | -0.117 | 0.157 | -0.59 | -0.123 | 0.861 | -0.0674 | 0.53 | 0.655 (inactive) | -0.746 | -0.871 | -0.318 | -0.464 | -0.459 | 0.935 |
| O=C1O[C@@H](c2ccccc2)[C@@H](c2ccccc2)N2[C@@H](c3ccc(OCCO)cc3)[C@]3(C(=O)Nc4ccc(C#CC5(O)CCCCCC5)cc43)[C@@H](C(=O)O)[C@H]12 | 1.35 | 2.79 (inactive) | -0.256 (inactive) | 0.757 (inactive) | 2.64 | 2.21 (inactive) | -0.166 | 0.674 | 0.743 | -0.0828 | 1.46 | 0.623 | 0.457 | -0.702 (inactive) | 0.372 | 0.995 | 0.146 | 0.401 | -0.0236 | 0.2 |
